Shiga toxin inh: blocks Shiga toxin action in Vero cells; AID 2315; inhibition, % at 38.7 µM; Vero cells, Shiga toxin protein synthesis inhibition reporter; 290,000 tested, 9.2% active; in the data active = inhibition mostly above about 28%, no sharp cut-off; inactive = mostly below about 43%; note: 0% is about no effect
TbPYK inhibitor: blocks Trypanosoma brucei pyruvate kinase. 410,000 tested, 0.12% active. AID 624173. TbPYK enzyme, Kinase-Glo Plus ATP luminescence, 45 min. Potency, µM (titrated, usually from 76.8 µM), inactives show at the top dose activity, negative = inhibition, most hits filed as inhibitors. Q57TT1; note: potency is the fitted concentration of half-maximal effect; % is set by controls: 0 for no effect and ±100 for the full control effect; nearly all actives have a fitted effect of over 50% in size
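Assay buffer: 50 mM TEA pH 7.2, 100 mM KCl, 10 mM MgCl2, 0.05% BSA, 0.01% Tween-20. Pyruvate kinase from T. brucei plus substrate met compound, then ADP (130 uM final). Luminescence was read post 45 min RT.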
Giardia FBPA inh-1: inhibitors of Giardia lamblia fructose-1,6-bisphosphate aldolase | A8B2U2 | purified Giardia FBPA | Potency, µM (titrated, usually from 59.6 µM), without a hit: at the highest dose activity, negative = inhibition, usual class: inhibitors | 290,000 tested, 0.71% active; note: potency is the fitted concentration of half-maximal effect; % is set by controls: 0 for no effect and ±100 for the full control effect; nearly all actives have a fitted effect of over 55% in size
Target sequence (A8B2U2 whole entry, looked up): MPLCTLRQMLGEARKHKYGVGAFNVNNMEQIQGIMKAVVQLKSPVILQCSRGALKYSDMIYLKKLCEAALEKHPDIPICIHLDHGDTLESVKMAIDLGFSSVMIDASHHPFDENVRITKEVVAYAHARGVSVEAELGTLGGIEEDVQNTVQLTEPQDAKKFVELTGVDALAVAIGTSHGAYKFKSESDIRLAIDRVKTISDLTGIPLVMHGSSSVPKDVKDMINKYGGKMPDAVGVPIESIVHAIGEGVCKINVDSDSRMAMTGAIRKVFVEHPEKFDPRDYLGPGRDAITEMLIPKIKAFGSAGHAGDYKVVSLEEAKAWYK
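Giardia FBPA (40 nM reagent) was preincubated 10 min at RT with compound (up to 57.5 uM final), then substrate plus GAPDH/TPI/NAD/arsenate coupling system with diaphorase/resazurin was added; resorufin fluorescence (525/598 nm) was read after 20 min.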
Sm TGR block: inhibitors of Schistosoma mansoni thioredoxin glutathione reductase; AID 485364; Potency, µM (highest dose often 114 µM), for inactives: at the highest dose activity change, negative = inhibition, usual class: inhibitors; purified TGR, DTNB reduction, TNB absorbance 405 nm; Q962Y6; 360,000 tested, 3% active; note: potency is the fitted concentration of half-maximal effect; % is set by controls: 0 for no effect and ±100 for the full control effect; nearly all actives have a fitted effect of over 60% in size
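TGR 20 nM + NADPH 100 uM (dispensed conc.), cpd preinc 15 min RT; start with NADPH (500 uM addition) then DTNB (15 mM addition). Kinetic TNB absorbance, 405 nm filter. Four-parameter Hill fit across titration.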
LmPK inhibitor: inhibitors of Leishmania mexicana pyruvate kinase; 290,000 tested, 0.37% active; purified LmPK, Kinase-Glo ATP luminescence, 1 h; Potency, µM (series often up to 57.5 µM), for the others: top-dose activity change, negative = inhibition, hits mostly inhibitors; note: potency is the fitted concentration of half-maximal effect; % is set by controls: 0 for no effect and ±100 for the full control effect
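Pyruvate kinase activity monitored as ATP production (luciferase luminescence). Conditions: 0.1 nM enzyme, 0.5 mM PEP, 0.1 mM ADP, 1 h, RT; normalized against uninhibited and no-enzyme wells.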
CHX counter-1: counter-screen for Shiga toxin inhibitors: cycloheximide protein synthesis inhibition; cell reporter, cycloheximide protein synthesis inhibition counterscreen; max response, %; 300,000 tested, 12% active; AID 2314; in the data active = max response mostly above about 13%, no sharp cut-off; inactive = mostly below about 14%; note: read at 38.3 µM for the half of the compounds with a filed dose; 0% is about no effect
LmPK confirm: Blocks LmPK activity, confirmation assay | shares compounds with LmPK inhibitor | purified LmPK, Kinase-Glo ATP luminescence, 1 h | Potency, µM (titrated, usually from 57.5 µM), for inactives: at the top dose activity change, negative = inhibition, most hits filed as inhibitors | 150 tested, 40% active;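 active = compounds giving a full or partial concentration-response curve, as inhibitors or activators; inconclusive = weak, top-dose-only or unclear curve responses; inactive = no response at any tested dose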
CHX counter-2: protein synthesis counter-screen activity for Shiga toxin hits | shares compounds with Shiga toxin inh | Cycloheximide counterscreen, protein synthesis reporter, Shiga toxin assay | Potency, µM (doses to about 38.3 µM), without a hit: at the top dose activity (activation), hits mostly activators | 510 tested, 3% active | AID 2318; calls by dose curve; note: potency is the fitted concentration of half-maximal effect; 0% is about no effect
Giardia growth: inhibitors of Giardia lamblia growth; shares compounds with Giardia FBPA inh-1; Giardia lamblia trophozoite growth inhibition; Potency, µM (series often up to 57.5 µM), inactives show top-dose activity change, negative = inhibition, actives largely listed as inhibitors; 1,500 tested, 5% active;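 note: potency is the fitted concentration of half-maximal effect; trophozoites exposed to compound for 48 h at 37 °C; % is set by controls: 0 for no effect and ±100 for the full control effect; nearly all actives have a fitted effect of over 70% in size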
Mammal cell tox: counter-screen for Giardia aldolase inhibitors: mammalian cell toxicity; shares compounds with Giardia FBPA inh-1; mammalian cell viability counter-screen, qHTS; Potency, µM (doses to about 57.5 µM), for inactives: at the top dose viability change, negative = toxicity, actives largely listed as inhibitors; 1,500 tested, 4% active;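 note: Chinese hamster ovary cells used as mammalian cytotoxicity surrogate; viability measured as cellular ATP by luminescence; potency is the fitted concentration of half-maximal effect; compound exposure lasted 48 h before reading; % is set by controls: 0 for no effect and ±100 for the full control effect; nearly all actives have a fitted effect of over 60% in size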
Giardia FBPA inh-2: confirmation of Giardia fructose-bisphosphate aldolase inhibitors; shares compounds with Giardia FBPA inh-1; purified Giardia aldolase enzyme activity, qHTS; Potency, µM (doses to about 57.5 µM), for the others: top-dose activity change, negative = inhibition, hits mostly inhibitors; 1,500 tested, 5% active; AID 2787; note: potency is the fitted concentration of half-maximal effect; % is set by controls: 0 for no effect and ±100 for the full control effect; nearly all actives have a fitted effect of over 45% in size
Rabbit aldolase: rabbit FBP aldolase inhibition by Giardia aldolase hits; shares compounds with Giardia FBPA inh-1; Rabbit muscle FBPA enzyme inhibition, selectivity counter-screen; Potency, µM (titrated, usually from 57.5 µM), for inactives: at the top dose activity, negative = inhibition, actives largely listed as inhibitors; 1,500 tested, 4% active; AID 2794; note: potency is the fitted concentration of half-maximal effect; % is set by controls: 0 for no effect and ±100 for the full control effect; nearly all actives have a fitted effect of over 60% in size
GAPDH coupling: counter-screen for Giardia aldolase inhibitors: GAPDH coupling enzyme; shares compounds with Giardia FBPA inh-1; GAPDH coupling enzyme counterscreen, biochemical, qHTS; Potency, µM (highest dose often 57.5 µM), for the others: top-dose activity change, negative = inhibition, most hits filed as inhibitors; 1,500 tested, 6% active; AID 2795; note: potency is the fitted concentration of half-maximal effect; % is set by controls: 0 for no effect and ±100 for the full control effect; nearly all actives have a fitted effect of over 55% in size
Numbers without * were called inactive; ? = inconclusive; . = not tested or not shown; + = active, no number. Shown is part of a subset that was picked to be rich in hits. Unless noted, calls come from the whole dose curve; as a rule, active = well fitted curve in the direction sought with a large enough effect; inconclusive = small, poorly fitted or top-dose-only effect, or another doubt; inactive = no such curve, though single readings can be large; an effect the other way counts as inactive or inconclusive.

SMILES	Shiga toxin inh	TbPYK inhibitor	Giardia FBPA inh-1	Sm TGR block	LmPK inhibitor	CHX counter-1	CHX counter-2	others
C=CCn1c(COc2ccc(F)cc2)nnc1SCC(=O)c1c[nH]c2c(CC)cccc12	-13	1%	6%	-11%	-2%	-2	.
O=C(CSc1nc2ccccc2o1)Nc1ccccc1N1CCOCC1	24	1%	-1%	0%	-2%	0	.
COCCCn1c(-c2ccco2)nc2ccccc2c1=O	-25	-20%	8%	0%	3%	1	.
O=C(NCCN1CCOCC1)C(=O)NCC1OCCN1S(=O)(=O)c1ccccc1 (stereo not drawn)	12*	6%	.	-8%	-5%	9	-1%
COc1cc(OC)c(NC(=O)CN2C(=O)CCn3nc(-c4cccn4C)cc32)cc1Cl	.	-7%	.	-19%	.	.	.
O=C(NCCC1=CCCCC1)C1CCN(S(=O)(=O)c2cccc3cccnc23)CC1	+	-8%	-2%	-21%	-1%	9	3%
Cc1ccc(CCNC(=O)Cn2nc(-c3ccc(C)cc3)ccc2=O)cc1	.	3%	.	0%	.	.	.
COc1cccc(C(C(=O)NC2CCCC2)N(C(=O)c2ccco2)C2CC2)c1OC (stereo not drawn)	35*	-3%	0%	0%	-3%	-2	2%
O=c1c2ccccc2[se]n1-c1ccccc1	19	8.9µM*	7.9µM*	?	22µM*	13	.	LmPK confirm=13µM*;Giardia growth=20µM*;Mammal cell tox=?;Giardia FBPA inh-2=?;Rabbit aldolase=22µM*;GAPDH coupling=-6%
C[C@]12CC[C@@H]3c4cc(O)c(O)cc4CC[C@H]3[C@@H]1CC[C@@H]2O	25	?	16µM*	?	0.56µM*	2	.	LmPK confirm=?;Giardia growth=7%;Mammal cell tox=-15%;Giardia FBPA inh-2=4µM*;Rabbit aldolase=?;GAPDH coupling=-29%
CCC(=O)N1CCN(c2ccc(NC(=O)c3ccccc3)cc2)CC1	47*	-6%	4%	.	-10%	10	?
Cc1noc(C)c1S(=O)(=O)Nc1cccc(CO)c1	45*	4%	.	-15%	-1%	0	-1%
COc1cccc(C(Nc2ccccn2)c2c(NC(=O)c3ccco3)sc(C)c2C)c1 (stereo not drawn)	6	-10%	3%	-18%	5%	1	.
O=C(CC1Nc2cccc3cccc(c23)NC1=O)Nc1ccccc1 (stereo not drawn)	-10	-7%	?	-11%	-2%	-4	.
O=C(Cc1cccs1)Nc1ccc(-c2nnc(-c3ccco3)o2)cc1	49*	6%	0%	-1%	3%	12	?
